CD11b adhes inh – CD11b/CD18-fibrinogen binding inhibition. P05107+P11215. K562 CD11b/CD18 adhesion to fibrinogen, ATPlite luminescence; Mn2+ added to activate the integrin. inhibition, % at 10 µM. hit rate 0.54% among 93,000. AID 1497;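 active means primary inhibition of 50% or more at 10 µM, then 40% or more on retest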
HePTP inhibitor – human HePTP phosphatase inhibition | P35236 | recombinant HePTP phosphatase activity, OD absorbance | inhibition, % at 20 µM | hit rate 0.64% among 110,000 | AID 521; in the data active means inhibition above about 50%;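 further: plate controls were vehicle for no effect and reference inhibitor for full effect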
Target sequence (P35236 whole entry, looked up): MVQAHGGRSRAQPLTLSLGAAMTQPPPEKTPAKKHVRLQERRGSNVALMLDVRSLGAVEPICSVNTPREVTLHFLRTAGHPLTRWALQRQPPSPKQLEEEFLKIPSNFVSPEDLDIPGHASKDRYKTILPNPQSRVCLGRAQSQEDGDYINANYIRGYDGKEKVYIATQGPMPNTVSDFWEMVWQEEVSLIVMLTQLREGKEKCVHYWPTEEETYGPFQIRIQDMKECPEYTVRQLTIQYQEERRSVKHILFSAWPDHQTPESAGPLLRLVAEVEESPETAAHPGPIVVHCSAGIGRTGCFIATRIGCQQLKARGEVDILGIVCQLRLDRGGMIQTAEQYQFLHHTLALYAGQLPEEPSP
PLAP act – activates human placental alkaline phosphatase; P05187; purified PLAP enzyme, luminescent substrate read-out; stronger effect = higher value; activation fold at 20 µM; hit rate 1.2% among 96,000; AID 696; in the data active means activation fold above about 2
CD11b adhes enh – CD11b/CD18-fibrinogen binding enhancement. P05107+P11215. K562 CD11b/CD18 adhesion to fibrinogen, ATPlite luminescence. activation, % at 10 µM. hit rate 0.07% among 93,000. AID 1499;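 active means 10 µM primary screen giving 50% or more activity, confirmed by 40% or more on retest at that dose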
An asterisk follows results filed as active; x = not tested or not shown. A selection: hits, their analogues and other compounds. The true share with any hit is near 1.5%.

SMILES | CD11b adhes inh | HePTP inhibitor | PLAP act | CD11b adhes enh
CN(C)CCNc1oc(COc2ccc(Cl)cc2Cl)nc1C#N | -3 | x | 2* | 0
O=[N+]([O-])c1ccc(C=Nc2ccc(OC(F)(F)F)cc2)cc1 | x | 12 | x | x
CCCn1c(CNc2ccc(Br)cc2)nc2ccccc21 | 62* | 4 | x | -3
Clc1ccc(/C=N/Nc2nc(N3CCOCC3)nc(N3CCOCC3)n2)c(Cl)c1 | x | -16 | x | x
COc1cc2ccccc2cc1C(=O)Nc1ccc2[nH]c(=O)[nH]c2c1 | x | -16 | x | x
CCN(CC)CCCNc1nc2cc(OC)c(OC)cc2c2nc(-c3ccccc3)nn12 | 15 | x | 2* | -4
Nc1nc(-c2ccccc2)cs1 | -33 | x | 0.8 | -1
O=C(O)CCCCCN1C(=O)C(=O)/C(=C(/O)c2ccc([N+](=O)[O-])cc2)C1c1ccc2c(c1)OCO2 (centres undefined) | x | 104* | x | x
CC(Sc1n[nH]c(N)n1)C(=O)C12CC3CC(CC(C3)C1)C2 (centres undefined) | -35 | x | 2* | 0
O=C(NNc1ccccn1)C(=O)NNS(=O)(=O)c1ccc(Cl)cc1 | x | x | 2.4* | x
Cc1cc(C(=O)COC(=O)c2n[nH]c3ccccc23)c(C)n1C | -4 | 7 | 1.6 | -1
CCOc1cccc(=[O+]CC)c2c(C)oc(C)c12 | x | 102* | x | x
COc1ccccc1OCc1ccc(C(=O)N2N=C(C(F)F)CC2(O)C(F)F)o1 (centres undefined) | 82* | x | 1.6 | -4
CCOc1cc(/C=C2/SC(=S)NC2=O)cc(Cl)c1OCc1ccc(Cl)cc1Cl | x | 84* | x | x
Nc1c2c3c(c(Cl)ccc3[nH]c1=O)C(=O)c1ccccc1-2 | x | 103* | x | x
CCCC(=O)Nc1nc2ccc(OC)cc2s1 | 18 | 7 | 1.2 | -4
O=C(Nc1ccc2nn(-c3ccc(F)cc3)nc2c1)c1ccc(Br)o1 | x | 81* | x | x
COc1cccc(C(=O)N/N=C/c2cn[nH]c2-c2ccc(OC)cc2OC)c1 | x | x | 2.2* | x
Cc1cc(C(F)(F)F)nn1CC(=O)NNC(=S)Nc1ccc(F)cc1 | 2 | x | 2.8* | -5
CC(NC(=O)CN(C)Cc1nc2ccccc2c(=O)[nH]1)c1ccccc1 (centres undefined) | 19 | x | 2.3* | -1
Cc1oc(-c2ccccc2F)nc1CN1CCC(C(=O)NCc2ccco2)CC1 | 2 | -4 | 1.3 | -6
COc1ccc(NC(=O)c2cccc(S(=O)(=O)Nc3ccc(Br)cc3)c2)cn1 | 103* | x | x | -11
COC(=O)c1sc(S(=O)(=O)Nc2ccc(Br)cc2)c(C(=O)OC)c1C | 91* | x | x | -7
O=c1c2cccnc2[nH]c(=S)n1CCCN1CCN(c2ccc(F)cc2)CC1 | -38 | 1 | 1.2 | 4
Nc1ccc(O)c2c1C(=O)c1c(N)ccc(O)c1C2=O | x | 8 | x | x
SMILES | CD11b adhes inh | HePTP inhibitor | PLAP act | CD11b adhes enh
COC(=O)c1ccccc1NC(=O)Cc1ccc(OC)c(OC)c1 | x | 2 | x | x
Cc1nn(Cc2ccc(Cl)c(Cl)c2)c(C)c1NC(=O)c1cn(-c2ccccc2)nc1-c1ccccc1 | -4 | x | 2.7* | -2
COc1cccc(C(=O)NC(NC(=S)Nc2cc(OC)ccc2OC)C(Cl)(Cl)Cl)c1 (centres undefined) | x | -2 | x | x
O=C(O)CC(C(=O)OCCOc1ccccc1)N1CCOCC1 (centres undefined) | -9 | -8 | 0.9 | -2
N#Cc1ccccc1NC(=O)CC1Sc2ccc(C(F)(F)F)cc2NC1=O (centres undefined) | x | -1 | x | x
CCOC(=O)C1=C(O)/C(=C/c2ccc(N(C)C)cc2)SC1=Nc1cccc2ccccc12 | x | 8 | x | x
Cc1cc(NCCCn2ccnc2)n2ncc(-c3ccccc3)c2n1 | 50* | 7 | 2.3* | -3
O=C(CN(Cc1ccccc1)S(=O)(=O)c1ccccc1)NCc1ccc(Cl)cc1 | x | -15 | x | x
CCOc1ccc(NC(=O)N(CCC(C)C)C2CCN(C(C)=O)CC2)cc1 | 13 | x | 2* | -4
CC(=O)N1c2ccccc2-c2c(sn(-c3ccc(C)cc3)c2=S)C1(C)C | x | 8 | x | x
Cc1ccc(Oc2nc3ccccc3n3cnnc23)cc1 | x | -11 | x | x
CC1CCc2c(sc3nc(CN4CCOCC4)nc(NS(=O)(=O)c4cccc([N+](=O)[O-])c4)c23)C1 (centres undefined) | 67* | x | 2.1* | -6
CN(C)c1ccc(-c2ncnn2-c2ccc(Cl)cc2)cc1 | x | 2 | x | x
Cc1ccc(C2=NNC(C(O)C(O)C(O)CO)S2)cc1 (centres undefined) | -11 | x | 2.4* | 7
O=C(Nc1ccc(OC(F)(F)F)cc1)c1cccc([N+](=O)[O-])c1 | x | 2 | x | x
N#Cc1ccccc1NC(=O)Nc1ccc2ccccc2c1 | x | -5 | x | x
CCNC(=S)NNC(=O)c1ccccc1OC(F)F | 2 | x | 2.9* | -2
COc1cc(/C=C2/SC(=S)N(CC(=O)O)C2=O)cc(Cl)c1O | x | 98* | x | x
N#Cc1c(C(F)(F)F)cc(-c2ccccc2Cl)[nH]c1=O | 62* | x | 1.5 | -2
COc1ccc(/C=N/OCC(=O)N2CCN(C(c3ccccc3)c3ccccc3)CC2)cc1OC | x | 5 | x | x
CCOC(=O)c1ccc(-n2c(=O)[nH]c3ccccc3c2=O)cc1 | 4 | 0 | 2* | -4
COc1ccc(CCNC(=O)C2CCN(Cc3nc(-c4ccc(Cl)cc4)oc3C)CC2)cc1OC | x | -5 | x | x
C1=C(c2ccccc2)CCN(c2ncnc3nc[nH]c23)C1 | 11 | 4 | 2* | 2
C=CCNC(=O)c1onc(CSc2ccc(F)cc2)c1C(=O)NCCOC | 60* | x | 1.1 | -6
COc1ccc(C(=O)c2ccccc2)c2c(O)ccc(C(=O)c3ccccc3)c12 | 51* | 8 | 1.2 | -3
SMILES | CD11b adhes inh | HePTP inhibitor | PLAP act | CD11b adhes enh
COc1ccc(NS(=O)(=O)c2cccc(C(=O)N/N=C(\C)c3ccc(-n4ccnc4)cc3)c2)cc1 | 20 | x | 2.1* | 22
CC1CCCN(C(C(=O)Nc2ccc3c(c2)OCCO3)c2ccccc2)C1 (centres undefined) | 13 | 11 | 1.2 | 0
CC1=C(C(=O)OC2CCCCC2)C(c2cccc([N+](=O)[O-])c2)C2=C(CCCC2=O)N1 (centres undefined) | x | 4 | x | x
O=C(Nc1nc2c(s1)CCCC2)Oc1ccccc1 | 9 | 8 | 1.1 | 1
O=C(/C=C/c1ccco1)Nc1ccc(-c2nc3ccccc3s2)c(O)c1 | x | 104* | x | x
O=C(/C=C/c1ccco1)Nc1ccccc1-c1ccccc1 | x | 5 | x | x
O=C1NC(=Nc2ccccc2Cl)S/C1=C/c1ccc(-c2ccccc2Cl)o1 | x | 1 | x | x
CS(=O)(=O)N(CC(=O)N1CCc2ccccc2C1)Cc1ccccc1 | -29 | x | 2.2* | -2
CCOC(=O)C1CCN(Cc2ccc(Cl)c(Cl)c2)CC1 | -4 | x | 2* | 0
Clc1cccc(/C=N/N=C/c2cccc(Cl)c2Cl)c1Cl | x | 5 | x | x
CN1C(=O)/C(=C2/SC(=S)N(CCC(=O)O)C2=O)c2cc(Br)ccc21 | x | 104* | x | x
Cc1ccc(C(C)C)c(OCC(=O)Nc2ccc3c(c2)nc(CN2CCCC2)n3C)c1 | 6 | x | 2* | -1
COc1ccc(-c2ccc(/C=C/C(=O)O)o2)cc1 | x | 8 | x | x
O=C(c1ccc(Cn2cc(Br)cn2)o1)N1N=C(C(F)F)CC1(O)C(F)F (centres undefined) | 6 | x | 2* | -1
CN(C)S(=O)(=O)c1cccc(NC(=S)Nc2ccc(Cl)cc2Cl)c1 | 99* | x | 1.2 | -8
COc1ccc(/C=C(/c2ccccc2)c2nc3ccccc3[nH]2)cc1 | x | -2 | x | x
Cn1nc(CC(=O)Nc2ccc3c(c2)OCCO3)c2ccccc2c1=O | 96* | 1 | 0.8 | -12
Cc1nnc2n1NC(c1ccc(Cl)cc1)C(C(=O)N(C)C1CCCCC1)S2 (centres undefined) | -10 | 7 | 2.2* | -2

Screening data (PubChem BioAssay)
